This is a sample that favours compounds with a hit; in the whole collection about 7.8% have one here.
HCV inhibitor = blocks hepatitis C virus; Huh7.5.1 HCVcc-Cre infection, luciferase reporter, 44 h; Potency, µM (highest dose often 41.8 µM), for the others: top-dose activity change, negative = inhibition, most hits filed as inhibitors; AID 651820; 340,000 compounds, 3.4% hits; active means well fitted inhibition curve with a large enough effect; inconclusive means small, poorly fitted or top-dose-only effect, or another doubt; inactive means no such curve, though single readings can be large or run the other way; further: potency means the concentration at half of the fitted maximal effect
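Cells (1,000/well) were plated 4 h before compound, then infected with HCVcc-Cre virus (~0.5 moi). After 44 h further culture, infection was read as luciferase luminescence following a 15 min substrate incubation at room temperature.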
LASV entry inh = inhibitors of Lassa virus binding or cell entry | 300,000 compounds, 1.2% hits | Lassa virus pseudotype entry inhibition, cell reporter | Potency, µM (series often up to 37.9 µM), inactives show at the top dose activity change, negative = inhibition, actives largely listed as inhibitors; calls by dose curve; tested in HEK293 cells; further: potency means the concentration at half of the fitted maximal effect; nearly all actives have a fitted effect of over 50% in size
Vaccinia mCherry = inhibitors of vaccinia virus infection (mCherry reporter signal); 310,000 compounds, 0.63% hits; AID 720579; Potency, µM (doses to about 36.5 µM), without a hit: at the highest dose activity change, negative = inhibition, usual class: inhibitors; Vaccinia virus mCherry reporter infection, fluorescence; calls by dose curve; tested in A549 cells; further: potency means the concentration at half of the fitted maximal effect; nearly all actives have a fitted effect of over 35% in size
HCMV antiviral = blocks human cytomegalovirus replication. HFF cells, HCMV-luciferase reporter, 72 h; hits give low values. activity change, negative = inhibition, % at 57.5 µM. 410,000 compounds, 4.5% hits. AID 1259415; in the data active means activity change below about -60%; inconclusive means no clear call, values can overlap the other calls; inactive means above about -39%
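Two compound doses tested in HFFs infected with HCMV-luciferase, MOI 1 PFU/cell, 72 h at 37C. Lysate luminescence read with OneGlo; data normalized against buffer-only and 10uM Salinomycin inhibitor controls.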
MARV entry inh = inhibitors of Marburg virus binding or cell entry | Marburg virus pseudotyped entry inhibition, cell reporter | Potency, µM (titrated, usually from 37.8 µM), for inactives: at the highest dose activity change, negative = inhibition, most hits filed as inhibitors | 300,000 compounds, 1.8% hits | AID 540276; calls by dose curve; tested in HEK293 cells; further: potency means the concentration at half of the fitted maximal effect
Vaccinia Venus = vaccinia inhibition (Venus reporter). Vaccinia virus Venus reporter expression, fluorescence. Potency, µM (series often up to 36.5 µM), without a hit: at the highest dose activity change, negative = inhibition, hits mostly inhibitors. 330,000 compounds, 0.46% hits; calls by dose curve; tested in A549 cells; further: potency means the concentration at half of the fitted maximal effect; nearly all actives have a fitted effect of over 30% in size
Active calls of the source: *; i = inactive; ? = inconclusive; . = no result given; + = active, no number; [ ] = another dose, or the depositor's remark. On the % scale 0 is the no-effect control and ±100 the full control effect.

SMILES	HCV inhibitor	LASV entry inh	Vaccinia mCherry	HCMV antiviral	MARV entry inh	Vaccinia Venus
Cn1c(O)c(/C=N/NC(=O)c2cc3ccccc3cc2O)c2ccccc21	?	-25%	7.9µM*	-24	?	?
Cc1ccsc1/C=C/C1=Cc2c(sc(NC(=O)CSc3n[nH]c(N)n3)c2C#N)C(C)(C)C1	11µM*	?	?	-20	?	?
CCCOC(=O)CSC1=C(C#N)C(c2ccccc2Cl)CC(=O)N1 (stereo not given)	32µM*	.	-28%	-8	.	-15%
COc1ccc(-c2c([C@H]3[C@H]4C=CC[C@@H](C)[C@@H]4C(=O)N3Cc3ccccc3)ccc3ccccc23)cc1OC	?	.	-26%	-84*	.	?
O=C(Nc1ccccc1)Nc1cc([N+](=O)[O-])ccc1F	0%	?	-15%	?	-18%	-8%
COc1ccc(-n2c(=O)c3c4c(sc3n(C)c2=O)CN(C(C)=O)CC4)cc1	.	.	-17%	-6	-14%[46.1 µM]	-4%
Cc1ccc(S(=O)(=O)CC(CN2CCOCC2)N2CCOCC2)cc1 (stereo not given)	15%	-4%	-1%	-15	?	10%
COc1ccc(C(=O)O/N=C(\N)Cc2ccc(Cl)cc2)cc1OC	32µM*	11µM*	.	?	?	?
C=C(C)CNC(=S)NNC(=O)CCn1c2ccc(Cl)cc2c2cc(Cl)ccc21	-28%	?	-28%	-82*	-15%	?
Cc1ccc(OCC(=O)N2CCC(Cc3ccccc3)CC2)c([N+](=O)[O-])n1	-4%	.	.	-74*	.	.
COc1ccccc1NS(=O)(=O)c1cc(NC(=O)Nc2ccccc2)ccc1N1CCCCC1	?	?	-29%	-24	?	-22%
CCN1CCN(C(=O)c2cnn(-c3ccc(F)cc3F)c2C2CCN(C(=O)OC(C)(C)C)CC2)CC1	.	-23%[46.1 µM]	-12%	+	.	-14%
Cc1ccc([N+](=O)[O-])cc1NC(=O)Nc1cccc(F)c1	?	.	-27%	-97*	.	?
Cc1cccc(CCn2c(=O)c3ccccc3n(CC(=O)Nc3ccccc3F)c2=O)c1	.	?	-20%	-31	5%[46.1 µM]	-16%
COc1ccc(C(=Cc2cc(OC)c(OC)cc2[N+](=O)[O-])C(=O)O)cc1	-20%	-3%	-16%	-99*	0%	-9%
COc1ccc(S(=O)(=O)NCC(c2ccco2)N2CCOCC2)cc1OC (stereo not given)	.	15%[46.1 µM]	-13%	-2	.	-4%
CCOc1ccc(NC(=O)[C@H]2O[C@@H]3OC(C)(C)O[C@@H]3[C@H]3OC(C)(C)O[C@H]32)cc1	.	14%[46.1 µM]	i	?	21%[46.1 µM]	-10%
CC(=O)N(C(C)=O)c1ncc2c([nH]c3ccccc32)c1C#N	-8%	-14%	11µM*	-77*	?	?
Fc1ccc(Nc2nnc(C(F)(F)F)s2)cc1Cl	?	?	-19%	-98*	?	?
COc1ccccc1CNC(=O)c1oc2c(c1C)-c1nn(Cc3ccc(Cl)cc3)cc1CC2	.	1%[46.1 µM]	-6%	10	.	-9%
C/C(=N\Nc1nc2ccccc2s1)c1ccc(Br)s1	11µM*	?	-19%	-20	?	-10%
CCn1cc(CNC(=O)c2cc(COc3ccc(F)cc3Cl)on2)cn1	?	?	-18%	?	15µM*	-21%
Cc1ccc(-c2nc(C(=O)NCC3CCCO3)cc3c2[nH]c2ccccc23)cc1 (stereo not given)	?	.	?	-95*	.	-26%
CC1=Nc2cc(C(=O)NCCCN3CCN(C)CC3)ccc2Sc2ccc(C)cc21	-29%	.	.	-24	.	.
Cc1nnc(SCC(=O)c2cc(C)n(-c3ccc4c(c3)OCO4)c2C)s1	11µM*	-6%	-9%	-66*	?	-4%
SMILES	HCV inhibitor	LASV entry inh	Vaccinia mCherry	HCMV antiviral	MARV entry inh	Vaccinia Venus
Cc1ccc(/C=C/C(=O)c2ccccc(=O)c2O)c(C)c1	?	?	?	-82*	?	?
C#CCOCCOCCOCCNc1nc(N2CCN(C(=O)CCCCCCCCCCNC(=O)[C@H]([C@@H](C)CC)n3cc(CCCCN=C(N)N)nn3)CC2)nc(N2CCN(C(=O)CCCCCCCCCCNC(=O)[C@H](CCCCN)n3cc(C)nn3)CC2)n1	?	.	?	.	.	7.1µM*
Clc1ccc(C2=Nn3c(nnc3-c3cc(-c4ccccc4)n[nH]3)SC2)cc1	?	?	.	41	?	.
c1cnc(N2CCN(c3nc4ccccc4n4cnnc34)CC2)nc1	-16%	4%	.	-7	6%	.
CCCCc1nc2c(c3c1C[C@H](C)OC3)CN(S(=O)(=O)c1ccccc1C(=O)OC)CC2	.	.	.	.	22%[14.2 µM]	.
COc1ccc(Nc2nc(N)nc(CSc3nc4ccccc4s3)n2)cc1	.	?	?	-21	-9%[46.1 µM]	-20%
CCc1nnc2c(NCc3ccc(F)cc3)nc3ccccc3n12	.	23%[46.1 µM]	0%	-5	-8%[46.1 µM]	0%
COC(=O)Cn1c(=NC(=O)c2nc3ccccc3s2)sc2cc(S(N)(=O)=O)ccc21	?	0%	-1%	-89*	13%	-8%
Cc1ccc(S(=O)(=O)CC(=O)Nc2sc3c(c2C(N)=O)CCCC3)cc1	.	-3%[46.1 µM]	i	+	.	-8%
CCCCNc1nc(Oc2ccc(=O)n(-c3ccccc3)n2)nc(N(CC)CC)n1	.	?	-22%	-31	5%[46.1 µM]	-22%
CCOC(=O)C1(C)C=C(Nc2cccc(C(=O)O)c2)C(=O)N1c1cccc(C(=O)O)c1 (stereo not given)	.	3%[46.1 µM]	-10%	0	20%[46.1 µM]	0%
O=[N+]([O-])c1cc2no[n+]([O-])c2cc1N1CCCCC1	?	-17%	i	-63*	2%	-11%
CCOCCCNCc1ccc(OC)cc1	17%	10%	-15%	28	0%	-16%
O=C(NCC(c1ccc2c(c1)OCO2)N1CCN(c2ccccc2)CC1)C(=O)Nc1ccc(F)cc1 (stereo not given)	.	23%[46.1 µM]	i	-25	.	-6%
COc1ccc(-c2cn[nH]c2-c2ccc(OCc3ccccc3)cc2O)cc1	?	3.5µM*	?	-71*	?	-22%
NC(=S)N/N=C/c1ccccc1	2%	6%	5.6µM*	-36	3%	?
Cc1ccc(-n2c(C)cc(C(=O)CSc3n[nH]c(N)n3)c2C)cc1	?	?	.	-70*	-7%	.
CCOc1cc(/C=C2\CCC/C(=C\c3cc(Cl)c(O)c(OCC)c3)C2=O)cc(Cl)c1O	?	8.9µM*	-12%	-98*	11µM*	93%
COc1ccc(CNC(=O)C2CCN(c3nnc(-n4c(C)ccc4C)s3)CC2)c(OC)c1	.	-26%[46.1 µM]	-10%	27	-15%[46.1 µM]	-10%
COc1ccc(OC)c2nc3c(C(=O)NCCN(C)C)cccc3nc12	?	?	?	-96*	?	?

Source: PubChem (National Center for Advancing Translational Sciences (NCATS))
